The values that follow come from PubChem BioAssay (EPA / NIEHS).

Results filed as inconclusive are left out. Active and inactive are the calls of the source. Rule for the calls: active = hit-call score of the fitted dose curve at least 0.9, where 1 is the maximum; inconclusive = response in the unintended direction; inactive = score below 0.9.

Test [1] in a line: ArunA_NOG_NeuriteLength: ArunA Biomedical's Neurite Outgrowth (NOG) Assay for Neurite Length (AID 2283757). An outline of the steps:
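Differentiated human H9-derived neurons were exposed for 48 h from seeding, then stained with Hoechst and βIII-tubulin. Automated high-content imaging gave total neurite length per valid neuron, counting processes >10 um. Loss of signal was scored versus DMSO.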

A short description of test [2]: ArunA_NOG_NeuritesPerNeuron: ArunA Biomedical's Neurite Outgrowth (NOG) Assay for Neurites Per Neuron (AID 2283758). Here is the method:
ArunA_NOG (Neurite Outgrowth) is a cell-based, image-based assay that uses human H9-derived embryonic differentiated neurons (hNN). Measurements were taken 48 hours after chemical dosing in a 96-well plate.ArunA_NOG_NeuritesPerNeuron is an assay component measured from the ArunA_NOG assay. It is designed to make measurements of neurite outgrowth related to number of neurites per neuron, using a form of morphology reporter, as detected with fluorescence intensity signals by HCS Fluorescent Imaging technology. Data from the assay component ArunA_NOG_NeuritesPerNeuron was analyzed at the endpoint, ArunA_NOG_NeuritesPerNeuron, in the positive analysis fitting direction relative to DMSO as the negative control and baseline of activity. […]
Chemical treatment: Differentiated hNN cells were seeded and immediately exposed to test medium for 48 h. Following chemical exposure, cell bodies were stained with Hoechst 33,258 to quantitate viable neuron count and neurites were labeled with bIII-tubulin/DyLight1 488. High content imaging assessed the neurite outgrowth endpoints: neurite total length per neuron (um), neurite count per neuron, and branch points per neurite using the methods described in (Harrill et al 2010). […] Fixed integration times for image acquisition in each channel were determined by manual sampling of control-treated wells across multiple plates. […]

Test [3] can be described thus: ArunA_NOG_BranchPointsPerNeurite: ArunA Biomedical's Neurite Outgrowth (NOG) Assay for Branch Points Per Neurite (AID 2283759). An outline of the steps: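 Automated image analysis traced neurites (processes >10 um) from valid cell bodies after Hoechst and βIII-tubulin staining. hNN cells from H9 embryonic stem cells, 48 h exposure. Fitted bidirectionally against DMSO.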

Test [4] concerns frog Androgen Receptor (AR), gene 399456. Nature of the test: ATG_frAR_XSP1: Attagene TRANS-FACTORIAL Multi-Species (XSP1) HepG2 Assay for frog Androgen Receptor (AR) (AID 2283770).

For the compound `S=C(S)NCCNC(=S)S.[Mn+2].[S-]C([S-])=NCCN=C([S-])[S-].[Zn+2]`, the outcome in test [1] and in test [2] was inactive.

Regarding `CC(C)(c1ccc(O)cc1)c1ccc(O)cc1`, the call in test [2] was inactive.

Consider `CC(C)CCCCCCc1ccc(O)cc1`, for which the result in test [3] was inactive.

`CCCCC(CC)COC(=O)c1ccccc1C(=O)O` (stereo unspecified): the call in test [4] was inactive.

Usually AC50 stands for the midpoint of the concentration-response curve, whichever way the signal moves. On to `O=C(c1ccc(O)cc1O)c1ccc(O)cc1O`, for which the half-maximal activity concentration (AC50) in test [4] was 2750 nM (active).
